PubChem BioAssay AID1626 (SRMLSC, 2009)
About 2,000 (0.91%) of roughly 220,000 compounds were called active. Another 2% or so got no clear call; they are omitted. A selection follows. Results with a measured potency or affinity are listed apart. Values without a mark were called inactive. No stated cut-off is given here; in the data, inconclusive means inhibition above about 80% without an active follow-up result; inactive means below that; test concentration not stated here.

Assay: M. tuberculosis H37Rv growth inhibitors, H37Rv strain (AID 1626);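 further: bacteria incubated seven days before Alamar blue readout; 0% = bacteria only wells and 100% = bacteria with antibiotic wells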
Conditions: active compounds read high, concentration not given here

SMILES | inhibition [%]
CC(=O)Nc1ccc(S(=O)(=O)NC(C)C(=O)NCCc2ccc(F)cc2)cc1 (stereo not drawn) | 1.81
O=C(COCC(=O)NCc1ccccc1)NCc1ccccc1 | -4.59
CCN(CC)S(=O)(=O)c1cc(F)ccc1OC | -2.44
CC(C)n1nnc2c(=O)oc3ccccc3c21 | 11.1
CCn1nnc2c(=O)oc3ccccc3c21 | 13.4
COc1cc2c(cc1OC)C(c1cc([N+](=O)[O-])ccc1O)NCC2 (stereo not drawn) | -9.49
CC(=O)c1cccc(NC(=O)N2CCc3ccccc3C2)c1 | -10.8
COCCOC(=O)C1=C(N)OC2=C(C(=O)CC(C)(C)C2)C1c1ccncc1 (stereo not drawn) | -0.69
O=C1NN(c2ccc(Cl)c(Cl)c2)C(=O)/C1=C/c1cccc(OC(=O)c2cccs2)c1 | 34.2
Cc1ccc(N2C(=O)NC(=O)/C(=C/c3ccc(OC(=O)c4cccs4)cc3)C2=O)cc1 | 4.29
COc1c(Cl)cc(Cl)cc1C(=O)Nc1ccccc1N1CCN(C(C)=O)CC1 | 1.59
CCOC(=O)c1[nH]cnc1C(=O)Nc1ccccc1OC | -3.28
O=C(Cn1nnc(-c2ccc(Cl)cc2)n1)NCC1CCCCC1 | 3.64
CCC1CCCCN1CC(=O)Nc1cc(OC)c(OC)cc1C#N (stereo not drawn) | -5.44
O=C(CC1SCCNC1=O)Nc1cccc([N+](=O)[O-])c1 (stereo not drawn) | -1.32
Oc1ccc(Cl)cc1C=Nc1ccc(Br)cc1 | -2.18
Oc1ccc(Br)cc1C=Nc1ccc(Cl)cc1 | 3.2
COCC(C)NC(=O)c1oc2c(c1C)C1(CCC2)SCCS1 (stereo not drawn) | 5.96
Cc1cc(N2CCN(c3ccc(F)cc3)CC2)nc(-c2ccccc2)n1 | 4.82
COc1ccc(NC(=O)C2CCN(c3cc(C)nc(-c4ccccc4)n3)CC2)cc1 | 11.4
COc1ccc(C2(O)CC3CCC(C2)N3c2nc(C)cc(C)c2C#N)cc1 (stereo not drawn) | -5.82

SMILES | inhibition [%]
Cc1cc(N2CCCC2)nc(N2C3CCC2CC(O)(c2ccc(F)cc2)C3)n1 (stereo not drawn) | 0.78
O=C(Cc1c(O)c2ccccc2[nH]c1=O)NCc1ccc(F)cc1 | -5.49
CCn1ccnc1CNC(=O)CC1C(=O)NCCN1CC(c1ccccc1)c1ccccc1 (stereo not drawn) | 4.83
CCN(Cc1ccccc1)C(=O)COC(=O)Cn1cnc2ccccc21 | 3.35
Clc1ccc(OCCn2ccnc2)c(Cl)c1 | -5.05
OC(Cn1ccnc1)c1ccc(Cl)cc1Cl (stereo not drawn) | -10.3
Clc1ccc(OCCn2ccnc2)c(Br)c1 | 1.12
S=C(NCCCn1ccnc1)Nc1ccc(Cl)cc1Cl | 5.11
OCC[C@H]1C[C@H](O)[C@@H](O)[C@@]2(CCCCO2)O1 | -8.14
S=C(NCc1ccccc1Cl)Nc1ccccc1Cl | 9.29
COc1ccccc1-n1cc(C(=O)c2cc(Cl)ccc2O)cc(C#N)c1=O | 7.62
CC(=O)OC(C(=O)NC1CCCCC1)c1ccc(C)cc1 (stereo not drawn) | -5.04
CCCC(C)C(=O)OCC(=O)Nc1ccc(Br)cc1 (stereo not drawn) | 10.2
Cc1ccc(NC(=O)CSCc2ccc(F)cc2)cc1 | 76.7
COC(=O)c1ccc(NC(=O)CSCc2ccc(C)cc2)cc1 | 70.8
COc1ccc(-n2c(-c3ccc(Cl)cc3)c[n+]3c2CCCCC3)cc1 | -11.5
O=C(C1CCC(CNc2c(N3CCOCC3)c(=O)c2=O)CC1)N1CCN(c2ccccc2)CC1 (stereo not drawn) | -8.11
COc1ccc(CN2CCc3ccccc3C2)c(OC)c1 | -5.76
Cc1ccc(S(=O)(=O)N2CCN=C2c2ccccc2)cc1C | 0.57
O=c1c([N+](=O)[O-])cccn1Cc1cccc(Cl)c1 | -8.12
COC(=O)c1ccc(Cn2cc(C(F)(F)F)ccc2=O)cc1 | 2.66

SMILES | inhibition [%]
NC(=O)c1ccc(C(F)(F)F)n(Cc2cccc(Cl)c2)c1=O | 17.3
COC(=O)c1cc(Br)c(=O)n(Cc2ccc(C(=O)O)cc2)c1 | -9.26
CC(C)NC(=O)COC(=O)c1ccc(Oc2ccccc2)cc1 | -7
c1ccc(-c2ccc(OCCCNC3CCCC3)cc2)cc1 | 11.4
Cc1ccc2oc3c(c(=O)c2c1)C(c1cccc(Br)c1)N(Cc1ccco1)C3=O (stereo not drawn) | 1.98
O=C1c2oc3ccccc3c(=O)c2C(c2cccc(Br)c2)N1Cc1ccco1 (stereo not drawn) | 1.43
CN1CCN(C(=S)c2cn(CCOc3ccccc3)c3ccccc23)CC1 | 13
Cc1cc(N/C=C(\C#N)S(=O)(=O)c2ccccc2Cl)nc(C)n1 | -9.07
COc1cc2c3c(c1)C(C)=CC(C)(C)N3C(=O)C2=O | -3.11
CC1=CC(C)(C)N2C(=O)C(=Nc3ccc(O)cc3)c3cccc1c32 | 3
CC(=O)N/C(=C\c1cccc([N+](=O)[O-])c1)C(=O)NC1CCCCC1 | -0.9
CCN(CC)S(=O)(=O)c1ccc(/C=C/C(=O)O)cc1 | -3.16
CS(=O)(=O)N(Cc1ccccc1)c1ccc(C(=O)NCC2CCCO2)cc1 (stereo not drawn) | -13.4
CCn1c(/C=C/c2ccccc2[N+](=O)[O-])nc2ccccc2c1=O | 2.98
CCn1c(/C=C/c2cccc([N+](=O)[O-])c2)nc2ccccc2c1=O | -7.86
Cc1ccc(NC(=O)CCNC(=O)c2ccco2)cc1 | 3.05
COc1ccc(NCc2nnc(SCC(=O)NNC(=O)c3ccc(C)cc3)n2C)cc1 | -19.4
CCN1CCN(c2oc(COc3ccc(-c4ccccc4)cc3)nc2C#N)CC1 | 10.7
COc1ccc(N2CCN(c3oc(COc4ccccc4)nc3C#N)CC2)cc1 | -5.04
O=S(=O)(c1ccc2oc(=S)[nH]c2c1)N1CCCCC1 | -5.83
CCC(C)[C@H](NC(=O)NCc1ccc(S(N)(=O)=O)cc1)C(=O)OC (stereo partly drawn) | 6.6
